Source: PubChem BioAssay (several laboratories)
In the library only some 3.1% were active in any assay of this set; here they are far more common.
BoNT-A LC inh2 – blocks Botulinum neurotoxin A light chain protease; multiplex microsphere protease substrate cleavage, flow cytometry; inhibition, % at 10 µM; hit rate 0.17% among 360,000; AID 588499; further: plate controls were buffer without enzyme for full effect and enzyme alone for no effect
Anthrax LF inh2 – anthrax lethal factor protease inhibition. inhibition, % at 10 µM. multiplex microsphere protease cleavage assay, LF. hit rate 0.12% among 360,000. AID 588501; further: plate controls were buffer without enzyme for full effect and enzyme alone for no effect
Target sequence (P15917 whole entry, looked up): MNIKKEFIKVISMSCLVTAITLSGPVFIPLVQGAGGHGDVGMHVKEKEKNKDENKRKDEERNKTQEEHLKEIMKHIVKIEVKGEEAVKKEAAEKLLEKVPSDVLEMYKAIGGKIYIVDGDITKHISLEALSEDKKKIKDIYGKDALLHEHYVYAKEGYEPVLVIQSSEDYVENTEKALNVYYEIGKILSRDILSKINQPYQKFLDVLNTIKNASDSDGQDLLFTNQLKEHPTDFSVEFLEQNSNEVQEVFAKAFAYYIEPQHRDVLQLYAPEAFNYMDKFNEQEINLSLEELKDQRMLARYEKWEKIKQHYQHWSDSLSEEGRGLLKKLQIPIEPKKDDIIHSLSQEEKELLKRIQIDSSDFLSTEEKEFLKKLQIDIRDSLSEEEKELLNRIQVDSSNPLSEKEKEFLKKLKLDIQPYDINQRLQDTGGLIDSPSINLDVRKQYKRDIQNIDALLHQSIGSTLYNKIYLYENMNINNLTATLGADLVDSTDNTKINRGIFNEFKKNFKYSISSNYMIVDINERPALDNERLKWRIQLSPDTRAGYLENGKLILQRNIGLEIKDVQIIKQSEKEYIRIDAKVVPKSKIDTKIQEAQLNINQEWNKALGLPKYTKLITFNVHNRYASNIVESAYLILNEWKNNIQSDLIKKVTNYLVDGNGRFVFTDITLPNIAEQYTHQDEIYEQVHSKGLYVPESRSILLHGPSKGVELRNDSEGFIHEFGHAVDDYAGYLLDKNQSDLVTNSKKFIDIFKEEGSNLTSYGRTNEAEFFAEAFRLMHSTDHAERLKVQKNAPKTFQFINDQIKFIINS
BoNT F protease – inhibitors of Botulinum neurotoxin F light chain protease; Multiplex microsphere protease cleavage assay, flow cytometry; inhibition, % at 10 µM; hit rate 0.22% among 360,000; AID 588497; in the data active means inhibition above about 35%, passing the limit was not always enough; inconclusive means no clear call, values can overlap the other calls; further: plate controls were buffer without enzyme for full effect and enzyme alone for no effect
Bead autofluor – flagged as autofluorescent in microsphere protease counterscreen | compound autofluorescence counterscreen, microsphere flow cytometry; hits give high values | fluorescence intensity (concentration not given with the values) | hit rate 3.1% among 360,000 | AID 624483; in the data active means fluorescence intensity above about 16000; inconclusive means no clear call, values can overlap the other calls
PriA SSB inh – blocks PriA binding to SSB C-terminal tail; AlphaScreen SSBct-PriA binding, biotinylated peptide; inhibition, % at 33 µM; hit rate 0.6% among 430,000; AID 1272365; in the data active means inhibition mostly above about 37%, no sharp cut-off; inactive means mostly below about 20%;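 further: plate controls were negative control peptide for no effect and reference peptide for full effect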
An asterisk follows results filed as active; i = inactive; ? = inconclusive; nt = no result shown; ! = a repeat was not active. Unless noted, no stated cut-off is given here; in the data, active means inhibition above about 30%; inconclusive means no clear call, values can overlap the other calls; inactive means below that.

SMILES	BoNT-A LC inh2	Anthrax LF inh2	BoNT F protease	Bead autofluor	PriA SSB inh
COc1ccc(CNc2cc(C)ccc2C)c(OC)c1OC	0	-3	-7	19482*	11
CC(C)(C)NC(=O)CSc1nnc(Cc2ccc3c(c2)OCO3)n1C1CCCCC1	-2	-5	-5	20511*	-4
O=C1C2CC=CCC2C(=O)N1c1cccc(OS(=O)(=O)c2ccc3ccccc3c2)c1 (stereo not given)	?	-9	-3	20101*	-5
CN(C)c1ncc(NC(=O)c2cccc(F)c2)cn1	nt	nt	nt	nt	-17
O=S(=O)(c1ccc(Cl)cc1)N1CCC(c2nc(-c3ccc(F)cc3)no2)CC1	nt	nt	nt	nt	-1
O=C(O)c1ccc2c(n1)NCCC2	nt	nt	nt	nt	94*
CC(=O)c1ccc(-c2cccc(-c3nc4ccccn4c3NC3CCCCC3)c2)cc1	0	4	-1	3560	41*
COc1ccc(-c2cc(C(F)F)n3ncc(C(=O)N4CCN5CCCC5C4)c3n2)cc1 (stereo not given)	12	-16	16	17221*	-11
O=S(=O)(c1ccc2ccccc2c1)N(CC(O)COCc1ccco1)c1ccccc1 (stereo not given)	-1	-6	-2	23464*	7
Clc1ccc(Nc2ncn[nH]2)cc1	0	1	-2	23107*	-12
O=S(=O)(NCCc1ccncc1)c1ccc(Br)cc1	1	0	4	22923*	-15
CN(C)[C@@H](CNC(=O)CCc1ccccc1)c1ccc(F)cc1	nt	nt	nt	nt	-19
N#Cc1nc(COc2ccc(F)cc2)oc1N1CCCC1	2	-3	6	3969	25
C=CCNC(=O)CCNS(=O)(=O)c1ccc(Br)cc1	2	-5	0	22875*	-8
Cc1csc(NC(=O)c2ccc(Cn3nc(C)c(Br)c3C)o2)n1	-4	-4	-10	4939	0
CCN1CCc2nc3sc(C(=O)N4CCc5ccccc5C4)c(N)c3cc2C1	6	-2	-28	5053	14
CCOC(=O)Cc1[nH]nc2c1C(c1cccc(OC)c1OC)C(C#N)=C(N)O2 (stereo not given)	0	2	15	4690	-4
O=S(=O)(NCCn1nc(-c2ccsc2)cc1C1CC1)c1cccnc1	nt	nt	nt	nt	3
CCNC(=O)CP(=O)(c1ccccc1)c1ccccc1	-1	-1	-8	3739	-13
COc1ccc(Nc2nc(C(C)(C)C)nc3c2nnn3Cc2ccccc2Cl)cc1OC	0	-4	-12	3128	-5
COc1ccc(C)cc1NC(=S)NCCc1cc2cc(C)c(C)cc2[nH]c1=O	nt	nt	nt	nt	6
Cc1ccccc1C(=O)Nc1ccc(-c2ccc3nnc(-c4ccccn4)n3n2)cc1	nt	nt	nt	nt	70*
CC(C)CCNC(=O)CSc1nc2ccccc2c(=O)[nH]1	-3	-4	-6	17172*	-3
CN1C(=O)CC(N2CCN(C(=O)CN3CCCC3)CC2)C1=O (stereo not given)	-2	1	-6	24470*	-6
COCCn1c(=S)[nH]c2cc(C(=O)NCCCN3CCOCC3)ccc2c1=O	-2	0	-2	22856*	-1
SMILES	BoNT-A LC inh2	Anthrax LF inh2	BoNT F protease	Bead autofluor	PriA SSB inh
Cc1ccc(O)c(NC(=S)NC(=O)c2ccccc2Cl)c1	3	2	38*	4657	13
Cc1cc(C)c(NC(=O)CN2CCN3CCCC3C2)c(C)c1 (stereo not given)	0	0	-7	21570*!	0
CCC(=O)Nc1cc(-c2nn(C)c(=O)c3ccccc23)ccc1N1CCCCC1	0	-2	-5	3552	-9
N#Cc1cccc(C(=O)NCC2CCN(C(=O)c3ccncc3)CC2)c1	nt	nt	nt	nt	-6
Cc1ccc(S(=O)(=O)N2CCOCC2)c2nsnc12	-2	-6	-3	17116*	3
COc1ccc(NC(=O)Cc2csc(Nc3cccc(Cl)c3)n2)c(OC)c1	nt	nt	nt	nt	16*
CC1(C)CC(=O)c2cc(OCC(=O)O)ccc2O1	-2	-7	-4	24044*	-1
COc1cccc(Cn2c(=S)[nH]c3ccc(N4CCOCC4)cc3c2=O)c1	-3	-1	-3	20640*	-5
O=C(Nc1ccc(N2CCCCS2(=O)=O)cc1)C1CCCC1	nt	nt	nt	nt	1
O=C(CN1CCN(Cc2ccccc2)CC1)c1ccc(Br)cc1	0	4	-5	21164*	0
O=S(=O)(NCC(c1cccs1)N1CCc2ccccc21)c1ccccc1 (stereo not given)	nt	nt	nt	nt	-4
CCOC(=O)c1c(NC(=O)C2CC2)sc(Cc2ccc3c(c2)OCO3)c1C	nt	nt	nt	nt	-8
CCn1c(SCC(=O)N2CCCC2)nc2ccccc2c1=O	4	-4	4	19212*	-3
CN(CC(=O)c1ccc(O)c(O)c1)C(=O)CCN1C(=O)/C(=C/c2ccccc2Cl)SC1=S	nt	nt	nt	nt	18
COc1cc(C(C[N+](=O)[O-])c2c(C)[nH]c3ccccc23)cc(OC)c1OC (stereo not given)	0	-2	-3	21574*	-10
Cc1cc(NS(=O)(=O)c2ccc(NC(=O)c3ccco3)cc2)nc(C)n1	-4	-1	-9	21969*	-8
CC(=O)c1cccc(NC(=O)CSCc2ccccc2)c1	0	0	-3	16402*	-4
Cc1ccc(S(=O)(=O)N2CCCCC2)c2nsnc12	-2	-2	-22	4023	5
Cc1ccc(C(=O)Nc2c(-c3cccs3)c(=O)c3ccccc3n2C)cc1	1	-2	-1	11204	-11
c1ccc(C2OC3c4cccc5cccc(c45)C3N2c2ccccc2)cc1 (stereo not given)	?	-4	-4	22884*	0
CCOC(=O)c1c(C)oc2ccc(OCc3ccccc3Br)cc12	nt	nt	nt	nt	-18
Cc1ccc2cccc(OC(=O)N3CCCC3)c2n1	-9	2	-10	22325*	-12
C=CCNc1nc(C(=O)OCC(=O)c2ccc(F)cc2)cs1	3	-5	11	4324	46*
CCCC(C)c1nnc(NC(=O)c2cc(C(=O)OC)cc([N+](=O)[O-])c2)s1 (stereo not given)	?	0	-2	16199*	10
Cc1nn(Cc2cccc(C(=O)O)c2)c(C)c1[N+](=O)[O-]	0	-3	-2	4372	-11
SMILES	BoNT-A LC inh2	Anthrax LF inh2	BoNT F protease	Bead autofluor	PriA SSB inh
O=C(CSc1ccc(-c2ccco2)nn1)NCc1ccco1	nt	nt	nt	nt	51
O=C(Nc1ccccc1-c1nc2ccccc2s1)c1ccc(Br)o1	0	-3	0	23088*	-5
CCCc1c(C(=O)NN=C(C)c2ccc(O)cc2)nnn1-c1nonc1N	nt	nt	nt	nt	4
Nc1c(C(=O)NC2CCCC2)c2nc3ccccc3nc2n1N	-1	-4	-4	4248	-8
CSc1cccc(NC(=O)Cc2nnc(-c3ccsc3)o2)c1	nt	nt	nt	nt	-9
COC(=O)c1ccc(S(=O)(=O)NCC2CCN(S(=O)(=O)C3CC3)CC2)cc1	nt	nt	nt	nt	5
COC(=O)c1ccc(S(=O)(=O)N2CCC(Oc3cccnn3)CC2)cc1	nt	nt	nt	nt	-7
COC(=O)c1cc(NC2c3ncccc3C(=O)N2Cc2ccccc2)cc(C(=O)OC)c1 (stereo not given)	1	2	-2	16375*	-2
O=C(CSc1nccn1-c1ccc(Cl)cc1)N1CCCc2ccccc21	0	-2	-2	2306	56*
O=[N+]([O-])c1ccc(N2CCNCC2)cc1N1CCCC1	nt	nt	nt	nt	62*
